# Source: the supplement of paper PMC3334620
# The full ranking holds about 33,000 sequences; the median of “E-score (-0.5 to 0.5)” is about -0.015, and the highest 2% start at about 0.3. For the sample, the highest values were picked, then their nearest neighbours and some sequences at random.
# Biological target: T1, Abf1 (UniProt P14164)
# T1 sequence: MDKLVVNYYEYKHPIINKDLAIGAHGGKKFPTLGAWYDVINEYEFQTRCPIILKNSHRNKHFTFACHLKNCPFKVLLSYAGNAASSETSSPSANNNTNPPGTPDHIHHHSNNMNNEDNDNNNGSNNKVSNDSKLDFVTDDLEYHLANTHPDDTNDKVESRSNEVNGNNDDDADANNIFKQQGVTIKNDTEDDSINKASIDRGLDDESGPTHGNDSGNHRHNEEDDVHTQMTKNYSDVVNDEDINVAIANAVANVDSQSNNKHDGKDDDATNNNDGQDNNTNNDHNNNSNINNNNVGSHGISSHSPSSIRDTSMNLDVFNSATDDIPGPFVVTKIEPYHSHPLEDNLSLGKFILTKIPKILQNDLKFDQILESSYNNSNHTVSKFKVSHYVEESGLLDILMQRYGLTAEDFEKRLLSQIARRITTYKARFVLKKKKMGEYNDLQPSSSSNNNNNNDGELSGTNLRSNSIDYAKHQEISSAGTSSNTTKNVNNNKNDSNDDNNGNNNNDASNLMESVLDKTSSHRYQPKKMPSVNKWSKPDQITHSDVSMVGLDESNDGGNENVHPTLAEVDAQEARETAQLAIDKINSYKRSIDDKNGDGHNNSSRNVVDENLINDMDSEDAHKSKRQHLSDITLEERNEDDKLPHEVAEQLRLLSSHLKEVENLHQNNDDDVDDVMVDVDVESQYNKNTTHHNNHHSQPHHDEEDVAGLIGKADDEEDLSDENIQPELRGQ
# Test: PBM E-score (8-mer binding enrichment) (E-score (-0.5 to 0.5)); higher = stronger / more preferred TF binding
# Conditions: protein concentration: 200 nM; construct: GST-full length
# Protocol: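 Universal 'all 10-mer' protein binding microarrays (Agilent AMADID 015681) probed with GST-tagged S. cerevisiae TFs (full-length or DBD) made by in vitro transcription/translation (PURExpress), about 100-200 nM. Bound TF was detected with fluorescent anti-GST. Each ungapped 8-mer (which stands for itself and its reverse complement) is scored by the PBM enrichment score (E-score), a modified Wilcoxon-Mann-Whitney statistic from -0.5 to +0.5, computed with the Universal PBM Analysis Suite. Scale: above 0.35 generally sequence-specific binding.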
row,Sequence,PBM E-score
1,AGCGATAG,0.0445
2,AGTACAAA,0.101
3,AGGTTGAA,0.0563
4,ATACAACA,0.0798
5,GTACAAAA,0.344
6,ACGTTTAA,0.245
7,GACGATGC,0.231
8,TTCCGAAA,0.104
9,GGTTTTCA,0.167
10,ATAAGGCA,0.14
11,AACTCCTG,-0.177
12,GATATCGA,0.271
13,CAATACGA,0.281
14,ATATCGGG,0.018
15,CCTGACAG,-0.0556
16,AGTACGAT,0.106
17,GTATATAA,0.286
18,AGTTACGG,0.0796
19,CCGTGCGC,0.218
20,TGATATAA,0.281
21,TTAGCCAA,-0.00286
22,CATCCATA,0.0978
23,GAGCCGTA,0.347
24,CTGGTAAA,-0.16
25,CGATTCAC,0.192

row,Sequence,PBM E-score
1,ATCATGAG,0.238
2,CTCGCATA,-0.0654
3,ATTACGGC,0.184
4,CGGAGTCA,-0.111
5,CATACGGC,0.346
6,GACCGTGC,0.108
7,AGGGCTTC,0.0312
8,ACGACAAA,0.369
9,CTCACGTA,-0.0341
10,ATCTACGG,0.344
11,AGCGATAT,0.352
12,CAACTGGA,-0.182
13,GAGAATAA,0.034
14,CGCATCAA,0.081
15,AGAATTTG,-0.0116
16,CACGACGC,0.172
17,AATGACGC,0.106
18,ACGGCGAG,0.111
19,CTGTACAA,0.109
20,GGTTATCA,0.272
21,ACATATCG,0.118
22,AGTTTATC,0.173
23,CTCGTGCC,-0.0761
24,CCCACAAC,-0.0362
25,ACCATCCC,-0.155

row,Sequence,PBM E-score
1,AGGCGGAT,-0.0114
2,GACTGTGC,0.0177
3,CAGGCACC,-0.178
4,GTCGCGAA,0.188
5,CGACCCTC,-0.152
6,TATCATCA,0.385
7,CCAAACCG,-0.0285
8,AATATCAT,0.391
9,GCGAATGA,0.173
10,TCCGAAGA,-0.0522
11,CACCACGA,0.202
12,ATGCATAC,0.0289
13,ACGATACG,0.334
14,AATAACGA,0.325
15,CGTATTTA,0.335
16,TGACATAA,0.351
17,AGTGGTGA,0.131
18,CTATCGTC,0.252
19,CCCCATCA,-0.235
20,CCTGTCAC,0.149
21,GTACTGCA,-0.101
22,CCTACGTA,-0.0223
23,CGCGTTGA,0.0564
24,CTCAAAAG,-0.0587
25,CGTAGGAG,0.134

row,Sequence,PBM E-score
1,GCGTGGAA,-0.105
2,CACGAAGA,0.316
3,CTTAGCGA,0.0369
4,AGTACAAG,0.0462
5,ACACGACA,0.368
6,CAGTGATG,0.255
7,CTAACCTC,-0.0908
8,AATAGTGA,0.358
9,GTTTATTA,0.0803
10,GCGCCGTA,0.291
11,GACGGGAA,0.098
12,CGACGAGA,0.13
13,GTGATGTA,0.399
14,ATTATTTA,0.254
15,CCACGACA,0.0558
16,GTTACGAA,0.208
17,CGAAGCCG,-0.0718
18,CGACGGTC,0.173
19,ATACGAAT,0.275
20,AACCGATT,0.0401
21,CGACATCG,0.301
22,AGTGTTTG,-0.0678
23,ACATATCC,0.236
24,CGATGATC,0.287
25,CCGTCGTA,0.282

row,Sequence,PBM E-score
1,GCGTACTA,-0.0501
2,CGTCGTTC,0.313
3,TTCGGAAA,-0.148
4,AAATGGGT,-0.0572
5,ACCCGTAG,-0.248
6,ACTGACGA,0.305
7,CTTGTCAA,0.0838
8,CCCGACGA,0.196
9,ATCGTGCG,0.366
10,AAAATGAT,0.387
11,CGTGGTTC,0.0193
12,ATATCGTA,0.203
13,ATTTCTTA,0.0563
14,CGCACGAA,0.321
15,GGAGGTCA,0.0571
16,AAAATCAG,0.193
17,GACGACCA,0.286
18,AACGACGC,0.0599
19,TATCACCA,0.364
20,GGAAGTGA,0.329
21,CACGAACA,0.186
22,AGCGTCAA,-0.00287
23,ATCGTCAC,0.389
24,AAAATGAG,0.0916
25,ACATACGT,0.033

row,Sequence,PBM E-score
1,CACGAAAA,0.31
2,TATCGCGA,0.34
3,AACCGTGG,-5e-05
4,CACGATCC,0.0482
5,CGTCATCA,0.349
6,AAGAGAGT,-0.24
7,ATCCCTGA,-0.0627
8,ACGCCAGA,-0.081
9,ATAAGTGA,0.3
10,GCCACGAA,0.0988
11,GCAGGCAC,-0.145
12,CGAGCGGC,-4e-05
13,CCGTTTAA,0.266
14,CTGTGATA,0.201
15,CACGATTA,0.247
16,AGGCTCTA,-0.247
17,TCGCACGA,0.317
18,GCGATAAC,0.158
19,GAATTAAA,0.00779
20,CACCAATG,0.0285
21,AATATCGG,0.187
22,ATTCTGTA,0.14
23,AAGTCACT,0.304
24,CAAGGAGC,-0.363
25,ATTATGTC,0.303

row,Sequence,PBM E-score
1,CACGTCAG,0.0977
2,CATATTAG,0.136
3,AGACAAGC,-0.0992
4,GAATACGA,0.253
5,CACACGAG,0.107
6,ACAACTCG,0.0757
7,TACCGCGA,-0.111
8,GTTGAGAA,0.098
9,TAGGTCAA,0.0576
10,CTCACTGC,-0.0817
11,GTTGACGA,0.21
12,CATATACC,-0.0104
13,GGAGACTA,-0.107
14,CGATGACA,0.319
15,ATATAAAT,0.3
16,ACGACCAG,0.301
17,AACGTTTA,-0.0328
18,GTTCACTA,0.115
19,GATATACC,0.34
20,AACAGCTG,-0.0093
21,CAGTGACC,0.132
22,CTACGAAA,0.122
23,AACGCTGT,0.00818
24,CCTGTGTC,-0.275
25,AATCGTGG,0.125

row,Sequence,PBM E-score
1,AAATGACA,0.358
2,CCAGGGTC,-0.217
3,GAGTGAAA,-0.117
4,ATATCGGC,0.149
5,CACGAAAC,0.272
6,AGCGTATG,-0.154
7,ACTCGGAG,-0.00102
8,CACTTTGC,0.137
9,AAGATAGG,-0.151
10,ATATCGTG,0.318
11,GTATAAAC,0.22
12,TCCCGAAA,0.0516
13,ATCTGAAG,-0.1
14,GAACAGTC,-0.0496
15,GGTGACGA,0.276
16,ATATGGTG,0.0579
17,ATTGACGA,0.377
18,AATGTCGT,0.302
19,ATTTATTG,0.0665
20,TCATAGAA,0.121
21,GAAGAAAC,-0.133
22,CGTTACCC,-0.152
23,CGGCGTTC,-0.0709
24,CGTTCAGA,0.0456
25,AGGTATAG,-0.1

row,Sequence,PBM E-score
1,ATACAAAA,0.0848
2,GGCCCGTA,0.0104
3,CAAGATCA,0.16
4,AATTTATC,0.314
5,CAGGTAAG,-0.0344
6,CATCCTCC,-0.127
7,AGCCTGAG,-0.27
8,ATTTAGCA,0.193
9,AACATCAC,0.283
10,GCGTTCAA,-0.0872
11,AATCGTCA,0.334
12,ATGTCACA,0.282
13,GTATGATA,0.327
14,GGACGAAA,0.0999
15,CAATGCGG,-0.281
16,CCGTGTAA,0.217
17,GACGGGAC,-0.171
18,CTCACCGC,0.0255
19,ATTTTACG,0.322
20,AGCGTACA,-0.121
21,AGACCCCG,-0.0859
22,GTTGATAA,0.199
23,CTGATCTA,-0.106
24,CATGATAC,0.236
